Data on 26 molecules can be found in PubChem BioAssay (Tox21).

Several values for one entry are separate records, joined by “and”; a condition that tells them apart may be missing. Equal values may be shown once. A number with no mark means an inactive call. Inconclusive results are not listed. Activity calls are given as the source filed them. The call rests on the fitted dose curve; in most records, active means well fitted curve in the direction sought with a large enough effect in the repeat runs; inconclusive means weak or mixed curves; inactive means no such curve, though single readings can be large; an effect the other way counts as inactive or inconclusive.

Test [1] is described as follows: Human pregnane X receptor (PXR) small molecule agonists, qHTS cell viability counter screen (AID 1346977). Further: nearly all actives have a fitted effect of over 50% in size. Further: potency means the concentration at half of the fitted maximal effect. In a few lines:
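HepG2 cells stably carrying the PXR-Luc reporter are cultured with 5% charcoal-stripped FBS and treated with compounds for 24hr. CellTiter-Fluor is added at 23hr and fluorescence is read after 1hr.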

Test [2] can be described thus: Caspase-3/7 induction in HepG2 cells by small molecules, qHTS assay (AID 1346978). Further: nearly all actives have a fitted effect of over 15% in size. Further: potency means the concentration at half of the fitted maximal effect. The method, boiled down: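 Wild-type HepG2 cells (2,000/well) were settled 5 h at 37 C, 5% CO2, then exposed to compounds in DMSO for 17 h. Caspase-3/7 activity was read by luminescence 30 min after adding Caspase-Glo 3/7 reagent at room temperature.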
A general note: Quantitative high-throughput screening tests each substance at several concentrations.

A short description of test [3]: Caspase-3/7 induction in CHO-K1 cells by small molecules, qHTS cell viability counter screen (AID 1346979). Further: nearly all actives have a fitted effect of over 35% in size. Further: potency means the concentration at half of the fitted maximal effect. In a few lines:
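Seeding: 1,500 CHO-K1 cells/well. Rest: 5hr, 37C. Treatment: compounds in DMSO, 16hr. Read: CellTiter-Fluor, 1hr, fluorescence.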

Test [4] in a line: Caspase-3/7 induction in CHO-K1 cells by small molecules, qHTS assay (AID 1346980). Further: nearly all actives have a fitted effect of over 15% in size. Further: potency means the concentration at half of the fitted maximal effect. In a few lines:
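Wild-type cells were seeded at 1,500 per well and settled 5 hr at 37 C, 5% CO2, then exposed to DMSO-dissolved compounds for 17 hr. Caspase-Glo 3/7 reagent was added, and luminescence was read after 30min at room temperature.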

Test [5] is described as follows: Caspase-3/7 induction in HepG2 cells by small molecules, qHTS cell viability counter screen (AID 1346981). Further: nearly all actives have a fitted effect of over 30% in size. Further: potency means the concentration at half of the fitted maximal effect. On activity change, negative = cytotoxicity: series mostly up to about 92 µM. In a few lines:
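Wild-type HepG2 cells, 2,000/well, settled 5 hr at 37 C, 5% CO2 before compound addition. Viability read by CellTiter-Fluor fluorescence, reagent added after 16 hr compound exposure, then 1 hr at 37C, in the same wells as the caspase read.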

Test [6] has as its target Nuclear receptor subfamily 1 group I member 2 (Homo sapiens) (UniProt O75469). Put plainly: Human pregnane X receptor (PXR) small molecule agonists, qHTS assay (AID 1346982). Further: nearly all actives have a fitted effect of over 35% in size. Further: potency means the concentration at half of the fitted maximal effect. In a few lines:
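PXR-Luc HepG2 reporter cells (CYP3A4-driven luciferase) in 5% charcoal-stripped FBS medium, plated 5 h before compound addition, then treated 24 h at 37C. Luciferase read by ONE-Glo luminescence after 30 min at room temperature.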

For test [7] the target is unchanged. Put plainly: CYP3A4 induction through human pregnane X receptor (PXR) by small molecules, qHTS assay (AID 1346984). Further: nearly all actives have a fitted effect of over 40% in size. The method, boiled down: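 DPX-2 HepG2 cells carrying a PXR response element and CYP3A4-promoter luciferase construct, treated with compounds 24 hr at 37C. Then P450-Glo CYP3A4 Luciferin-IPA substrate (3uM final) for 3 hr at 37C, One-Glo added, luminescence read.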

The target is the same in test [8]. Put plainly: Human pregnane X receptor (PXR) activation by small molecules, qHTS assay (AID 1346985). Further: nearly all actives have a fitted effect of over 40% in size. In a few lines: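 DPX-2 cells (HepG2 co-transfected with a PXR response element and a CYP3A4-promoter luciferase construct) were seeded at 2,000 per well, rested 5 hr at 37C, then exposed to DMSO-dissolved compounds for 24 hr. Activation was read as luciferase luminescence.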

Test [9] deals with Cytochrome P450 2D6 (Homo sapiens) (UniProt P10635). The experiment in a line: Cytochrome P450 Family 2 Subfamily D Member 6 (CYP2D6) small molecule antagonists: luciferase reporter qHTS assay (AID 1671196). Further: nearly all actives have a fitted effect of over 50% in size. Further: potency means the concentration at half of the fitted maximal effect. On activity change, negative = inhibition: series mostly up to about 120 µM. In a few lines:
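Cell-free P450-Glo system: CYP2D6 with proluciferin substrate was pre-incubated with compound for 10 min, then reacted with NADPH regeneration for 1 h at room temperature. Luciferin product was detected after 20 min, and data were reported as relative luminescence units.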
Background: A reporter such as luciferase makes a cellular process visible.
On the % scale 0 is the no-effect control and ±100 the full control effect.

Chain of Nuclear receptor subfamily 1 group I member 2 (Homo sapiens) (O75469 whole entry, looked up): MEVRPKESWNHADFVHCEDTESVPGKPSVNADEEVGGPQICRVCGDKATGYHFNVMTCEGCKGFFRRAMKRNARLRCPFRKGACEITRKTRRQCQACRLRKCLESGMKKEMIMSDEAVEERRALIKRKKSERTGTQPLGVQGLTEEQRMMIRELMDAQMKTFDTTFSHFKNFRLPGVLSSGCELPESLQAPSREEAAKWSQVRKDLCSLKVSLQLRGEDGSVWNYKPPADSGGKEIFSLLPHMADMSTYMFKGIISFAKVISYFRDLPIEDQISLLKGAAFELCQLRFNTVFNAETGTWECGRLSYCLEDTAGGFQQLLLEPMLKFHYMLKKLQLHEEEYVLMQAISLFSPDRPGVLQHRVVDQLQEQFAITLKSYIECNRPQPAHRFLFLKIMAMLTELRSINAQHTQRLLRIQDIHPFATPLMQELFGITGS
Chain of Cytochrome P450 2D6 (Homo sapiens) (P10635 whole entry, looked up): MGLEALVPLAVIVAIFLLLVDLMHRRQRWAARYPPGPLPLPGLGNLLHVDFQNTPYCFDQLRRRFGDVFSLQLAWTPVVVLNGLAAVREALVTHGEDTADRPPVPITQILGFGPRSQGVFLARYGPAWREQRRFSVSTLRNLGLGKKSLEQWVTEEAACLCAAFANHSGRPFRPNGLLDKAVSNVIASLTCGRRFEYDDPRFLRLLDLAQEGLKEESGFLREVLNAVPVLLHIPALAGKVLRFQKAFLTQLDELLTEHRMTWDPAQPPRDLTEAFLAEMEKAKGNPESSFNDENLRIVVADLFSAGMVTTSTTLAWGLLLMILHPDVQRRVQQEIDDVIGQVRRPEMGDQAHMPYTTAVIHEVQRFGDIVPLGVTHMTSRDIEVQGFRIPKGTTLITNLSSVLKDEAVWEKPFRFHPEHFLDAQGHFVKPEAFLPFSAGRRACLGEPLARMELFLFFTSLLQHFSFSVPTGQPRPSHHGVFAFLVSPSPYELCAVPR

Consider `Nc1ncn([C@H]2C[C@H](O)[C@@H](CO)O2)c(=O)n1`, for which the Potency entry in test [1], in test [2], in test [3], in test [4], in test [5] and in test [6] was “inactive” throughout. Also, the Potency entry in test [7], in test [8] and in [9] was “inactive” throughout.
Regarding `Cc1cc(C(=O)O)ccc1[N+](=O)[O-]`, the Potency entry in test [1], in test [2], in [3], in [4], in test [5] and in test [6] was “inactive” each time. The Potency in test [9] is 56.5 µM (active).
As to `Cc1ccccc1S(=O)(=O)O`, the Potency entry in test [1], in test [2], in [3], in [4], in [5] and in [6] was “inactive” throughout. The Potency entry in test [9] was “inactive”.
For the molecule `O=C(O)c1nc(Cl)c(Cl)c(Cl)c1Cl`, the Potency result in [1], in test [2], in test [3], in [4], in [5] and in [6] was “inactive” in each case. Besides, the Potency in test [9] was 28.3 µM (active).
On to `CCCCC/C=C\C/C=C\CCCCCCCC(=O)NC(C)c1ccccc1` (stereo unspecified), for which the Potency result in test [1], in test [2], in [4] and in test [5] was “inactive” each time. The results for the Potency in test [3], in test [6] and in test [9] were 26.6 µM (active), 21.1 µM (active) and 4.36 µM (active), respectively.
Take `CCCCOC(=O)CCCCCCCC(=O)OCCCC`: the Potency result in test [1], in test [2], in test [3], in [4], in [5] and in [6] was “inactive” in each case. Moreover, the Potency result in test [9] is “inactive”.
Consider `CCCCCC[C@@H](O)C/C=C\CCCCCCCC(=O)OC`, for which the Potency result in test [1], in test [2], in test [3], in test [4], in test [5] and in test [6] was “inactive” each time. The Potency result in test [9] is “inactive”.
`OCc1cc(C(O)CNCCCCCCOCCCCc2ccccc2)ccc1O` (stereo unspecified): the Potency in test [1] is 21.1 µM (active); in test [3] it was 23.7 µM (active); in test [5], 26.6 µM (active). For the same molecule, the Potency result in [2], in test [4], in test [6] and in test [8] was “inactive” in each case.
For the molecule `CCO[C@H](Cc1ccc(OCCc2ccc(OS(C)(=O)=O)cc2)cc1)C(=O)O`, the Potency result in test [1], in [2], in test [3], in test [4], in [5] and in test [6] was “inactive” throughout. In addition, the Potency result in [9] is “inactive”.
For the molecule `COCC(C)OC(C)=O` (stereo unspecified), the Potency entry in test [1], in test [2], in test [3], in test [4], in [5] and in test [6] was “inactive” in each case. For the same molecule, in [9], the Potency entry is “inactive”.
In the case of `C=CC(=O)OCCOCCOCCOCCOC(=O)C=C`, the Potency in test [1] is 54 µM (active); in [2] it was 68 µM (active); in test [3], 8.68 µM (active) and 13.6 µM (active); in test [4], 9.74 µM (active) and 12.1 µM (active); in [5], 30.8 µM (active) and 27.1 µM (active). For the same molecule, the Potency entry in test [6] and in test [9] was “inactive” each time.
In the case of `CC(C)(CO)[N+](=O)[O-]`, the Potency entry in [1], in test [2], in [3], in test [4], in test [5] and in test [6] was “inactive” each time. Moreover, the Potency result in test [9] is “inactive”.
Take `CCOc1ccc(N=Nc2ccc(/C=C/c3ccc(N=Nc4ccc(OCC)cc4)cc3S(=O)(=O)O)c(S(=O)(=O)O)c2)cc1`: the Potency is 47.8 µM (active) in test [1], 38 µM (active) in test [3] and 42.6 µM (active) in test [5]. The Potency result in test [2], in [4], in [6] and in [9] was “inactive” in each case.
Regarding `Cc1cccc(C)c1NC(=O)CN(CC(=O)O)CC(=O)O`, the Potency result in test [1], in [2], in test [3], in test [4], in test [5] and in test [6] was “inactive” in each case. For the same molecule, the Potency entry in test [7], in test [8] and in [9] was “inactive” each time.
As to `C/C=C/C(=O)CC`, the activity change, negative = cytotoxicity was -29.3% [at 19 µM] in [1], 0.0214% [at 19 µM] in test [3] and -1.71% [at 19 µM] in [5]. Besides, the caspase activation in test [2] is 0.108% [at 19 µM]. For the same molecule, the caspase-3/7 activation in test [4] is 1.13% [at 19 µM]. The Potency in test [6] is 10.5 µM (active). In test [9], the activity change, negative = inhibition was 0.0645% [at 23.6 µM].
Regarding `CN1Cc2cc(C(=O)N3CCC(C4CCNCC4)CC3)ccc2NC(CC(=O)O)C1=O` (stereo unspecified), the Potency entry in test [1], in test [2], in [3], in test [4], in test [5] and in test [6] was “inactive” each time. In test [9], the Potency entry is “inactive”.
Take `C=C(C)C(=O)OCC`: the Potency entry in test [1], in test [2], in [3], in [4], in [5] and in test [6] was “inactive” each time. For the same molecule, in test [9], the Potency result was “inactive”.
Regarding `Cc1c(N)cccc1[N+](=O)[O-]`, the Potency entry in test [1], in test [2], in [3], in test [4], in test [5] and in test [6] was “inactive” throughout. In [9], the Potency entry was “inactive”.
Regarding `O=[N+]([O-])c1ccc(NCCO)c(OCCO)c1`, the results for the Potency in test [1], in test [3] and in test [5] were 48.6 µM (active), 48.6 µM (active) and 27.3 µM (active), respectively. For the same molecule, the Potency result in [2], in test [4], in [6] and in [9] was “inactive” throughout.
Consider `Nc1cccc(S(=O)(=O)c2cccc(N)c2)c1`, for which the Potency result in test [1], in test [2], in test [3], in [4], in test [5] and in test [6] was “inactive” in each case. Moreover, the Potency result in test [9] was “inactive”.
On to `Nc1ccc(N)c2c1C(=O)c1ccccc1C2=O`, for which the Potency in [1] was 9.69 µM (active); in [3] it was 24.3 µM (active); in test [5], 21.7 µM (active); in test [9] it was 35.6 µM (active). Further, the Potency result in test [2], in [4] and in test [6] was “inactive” throughout.
As to `O=C(O)c1ccco1`, the Potency entry in test [1], in test [2], in test [3], in [4], in [5] and in test [6] was “inactive” each time. In test [9], the Potency result is “inactive”.
As to `CC1CCC(=O)C1=O` (stereo unspecified), the Potency result in test [1], in test [2], in [3], in test [4], in test [5] and in test [6] was “inactive” each time. In test [9], the Potency entry was “inactive”.
With `COc1ccc(C)cc1[N+](=O)[O-]`, the Potency entry in test [1], in test [2], in [3], in test [4], in test [5] and in test [6] was “inactive” each time. Also, in test [9], the Potency result is “inactive”.
For `CCC(CC)Nc1ccc(C)c(C)c1`, the Potency entry in test [1], in test [2], in [3], in [4], in [5] and in test [6] was “inactive” each time. Further, the Potency entry in [9] was “inactive”.
Consider `CCCCCCCCO[C@@H]1O[C@H](CO)[C@@H](O)[C@H](O)[C@H]1O`, for which the Potency result in test [1], in test [2], in test [3], in test [4], in test [5] and in [6] was “inactive” throughout. In test [9], the Potency entry was “inactive”.
